Assay [1] in a line: Tanguay_ZF_120hpf_PE_legacy: (Legacy) Oregon State University Tanguay Lab 120 Hour Post-fertilization zebrafish Assay for Pericardial Edema (AID 2283640).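 As to AC50: potency for increased incidence of pericardial edema versus DMSO baseline.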 The essentials: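 Static waterborne exposure, 5D wild-type embryos, 28C, to 120 hpf; final DMSO 0.64% (vol/vol). Binary PE call at 120 hpf by brightfield; fitted upward vs DMSO baseline. 5uM trimethyltin chloride as positive control.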

Assay [2] is described as follows: Tanguay_ZF_120hpf_SOMI_legacy: (Legacy) Oregon State University Tanguay Lab 120 Hour Post-fertilization zebrafish Assay for Somite Malformation (AID 2283647). In outline: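 Binary brightfield scoring of somite defects at 120 hpf in 5D wild-type larvae; one dechorionated embryo per well, static exposure from 6 hpf, 28C, sealed and dark. Final DMSO 0.64%; trimethyltin chloride 5uM positive control.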

Assay [3] can be described thus: Tanguay_ZF_120hpf_PFIN_legacy: (Legacy) Oregon State University Tanguay Lab 120 Hour Post-fertilization zebrafish Assay for Pectoral Fin Malformation (AID 2283648).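 Also: each larva judged yes or no for fin defect by brightfield with dead larvae skipped.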 In outline:
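Dechorionated Tropical 5D wild-type zebrafish embryos, one per well, statically exposed from 6 to 120 hpf at 28C with 0.64% DMSO final. Pectoral fin malformation scored present/absent by brightfield at 120 hpf; not scored in dead embryos.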

Assay [4] can be described thus: Tanguay_ZF_120hpf_CFIN_legacy: (Legacy) Oregon State University Tanguay Lab 120 Hour Post-fertilization zebrafish Assay for Caudal Fin Malformation (AID 2283649). In outline: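 Dechorionated 5D wild-type zebrafish, static exposure 6–120 hpf, 28C, sealed and dark, 0.64% v/v DMSO final. Binary fin-malformation call at 120 hpf, brightfield; gain of signal vs DMSO baseline.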

Assay [5] in a line: Tanguay_ZF_120hpf_PIG_legacy: (Legacy) Oregon State University Tanguay Lab 120 Hour Post-fertilization zebrafish Assay for Pigmentation Malformation (AID 2283650). In outline: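 Dechorionated Tropical 5D wild-type embryos, one per well from 6 hpf, statically exposed at 28C in the dark until 120 hpf, 0.64% DMSO final. Pigmentation scored present/absent by brightfield microscopy; dead embryos not scored; fitted versus DMSO.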

The nature of assay [6]: Tanguay_ZF_120hpf_SWIM_legacy: (Legacy) Oregon State University Tanguay Lab 120 Hour Post-fertilization zebrafish Assay for Swim Bladder Malformation (AID 2283654).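 Also: swim bladder malformation in each larva scored yes or no under brightfield.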 In outline: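 Dechorionated wild-type Tropical 5D zebrafish embryos, one per well from 6 hpf, were statically exposed at 28C until 120 hpf in 0.64% DMSO. Swim bladder malformation scored as present/absent by brightfield microscopy; not scored in dead larvae.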

Assay [7] in a line: Tanguay_ZF_120hpf_TRUN_legacy: (Legacy) Oregon State University Tanguay Lab 120 Hour Post-fertilization zebrafish Assay for Truncated Body (AID 2283655). In outline: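 Whole-embryo zebrafish screen: dechorionated 5D embryos, static exposure 6–120 hpf, 28C, sealed foil-covered plates, 0.64% DMSO. Binary truncation call; gain of signal versus DMSO baseline.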
Assay [8] in a line: Tanguay_ZF_120hpf_NC_legacy: (Legacy) Oregon State University Tanguay Lab 120 Hour Post-fertilization zebrafish Assay for Notochord and Tail Malformation (AID 2283656). The essentials:
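Dechorionated Tropical 5D wild-type zebrafish embryos, one per well from 6 hpf, statically exposed to 120 hpf at 28C in 0.64% DMSO final. Notochord distortion scored present/absent by brightfield; dead embryos excluded.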

The test system of assay [9] is Thyroperoxidase (TPO), gene 54314. As to the kind of experiment: CCTE_Simmons_AUR_rTPO: CCTE's Amplex UltraRed Assay for Thyroperoxidase (TPO) Inhibition, Simmons Lab (AID 2283662).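 Also: potency for loss of signal meaning inhibition of peroxidase activity.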 In outline:
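Cell-free peroxidase activity assay using rat thyroid gland microsomes with excess H2O2 (300 uM) and 25 uM Amplex UltraRed. Compounds tested from 5 nM to 87.5 uM; fluorescence measured after 30 min at 37C, analysed relative to DMSO baseline.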

Assay [10] can be described thus: CCTE_Simmons_CellTiterGLO_HEK293T: Viability Assessment in CCTE's Assays for Thyroperoxidase (TPO) Inhibition, Simmons Lab (AID 2283665).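 As to AC50: cells exposed to compound for 24 h before readout; actives reduce ATP signal below DMSO vehicle meaning cytotoxicity.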 The essentials:
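HEK293T cells in DMEM with 1% FBS, dosed 24 h at 37C with 8 concentrations, 5 nM–87.5 uM final, 0.5% DMSO. ATP measured by CellTiter Glo luminescence; loss of signal vs DMSO, three biological replicates.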
(Cellular ATP, detected with luciferase, serves as a proxy for viable cell number.)

A short description of assay [11]: Tanguay_ZF_120hpf_TR_legacy: (Legacy) Oregon State University Tanguay Lab 120 Hour Post-fertilization zebrafish Assay for Touch Response (AID 2283667). The essentials:
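Tropical 5D wild-type zebrafish embryos statically exposed to 120 hpf at 28°C, sealed and dark-covered, 0.64% DMSO final; touch response scored as present/absent by brightfield microscopy at 120 hpf. Trimethyltin chloride 5 uM positive control; dead embryos not scored.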

Assay [12] is described as follows: CCTE_Padilla_ZF_144hpf_TERATOSCORE: (Legacy) CCTE's 144 Hour Post-fertilization zebrafish Assay Teratoscore, Padilla Lab (AID 2283679; active = hit-call score of the fitted dose curve at least 0.9, where 1 is the maximum; inactive = score below 0.9;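 as to AC50: zebrafish embryos with chorions exposed by immersion from 6-8 hpf to 5 dpf with daily renewal; teratogenicity score from eye scoring of death hatching and malformations at 144 hpf; higher score means more developmental defects relative to DMSO baseline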). In outline:
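Larvae scored by eye at 144 hpf for death, hatching and malformations after a day in clean Hanks'. Before that, daily-renewed exposure at 80 uM (0.4% DMSO, 26C) from roughly 6-8 hpf through 5 dpf, 4 embryos per chemical.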

Assay [13] in a line: Tanguay_ZF_120hpf_CIRC_legacy: (Legacy) Oregon State University Tanguay Lab 120 Hour Post-fertilization zebrafish Assay for Circulatory Malformation (AID 2283651). The essentials:
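Dechorionated wild-type 5D zebrafish embryos, one per well, statically exposed from 6 to 120 hpf at 28C with 0.64% DMSO; circulatory malformation scored present/absent by brightfield microscopy at 120 hpf, dead embryos excluded.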

A short description of assay [14]: STM_H9_OrnithineISnorm_perc: Stemina devTOX quickPredict H9 human embryonic stem cell (hESC)-based Assay for Ornithine (ORN) Metabolite Biomarker, Normalized (AID 2283712; active = hit-call score of the fitted dose curve at least 0.9, where 1 is the maximum; inactive = score below 0.9;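 also: ornithine released into spent medium during last day measured by mass spectrometry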). In outline:
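Undifferentiated H9 hESCs exposed 72 h with daily media and compound renewal; final 24-h conditioned medium analysed by UPLC-HRMS. Ornithine peak area normalised to spiked C13 standard and to median 0.1% DMSO control; viability by CellTiter-Fluor.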

A short description of assay [15]: Tanguay_ZF_120hpf_BRAI_legacy: (Legacy) Oregon State University Tanguay Lab 120 Hour Post-fertilization zebrafish Assay for Brain Malformation (AID 2283641). The essentials: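 Read-out: binary brain morphology call at 120 hpf (brightfield), fitted in gain-of-signal direction vs DMSO. Wild-type Tropical 5D embryos, static exposure, 28C, 0.64% DMSO final; 5uM trimethyltin chloride as positive control.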

SMILES strings stand for the structures. Results filed as inconclusive are left out. Active and inactive are the calls of the source. The calls were made as follows, unless noted: active = hit-call score of the fitted dose curve at least 0.9, where 1 is the maximum; inconclusive = response in the unintended direction; inactive = score below 0.9.

Usually AC50 stands for the concentration at which the activity in the assay is half-maximal. Take `S=c1[nH]c2ccccc2s1`: the AC50 in assay [1] is 37.6 µM (active); in [2], 44.5 µM (active); in [3], 10.4 µM (active); in assay [4], 31.9 µM (active); in assay [5], 39.6 µM (active); in assay [7] it was 11.4 µM (active). Also, the AC50 was 51.8 µM (active) in assay [8], 0.433 µM (active) in assay [9], 12.3 µM (active) in [11] and 31.1 µM (active) in assay [12]. Further, the outcome in assay [6] and in [10] was inactive.
As to `Cc1cc(Cc2ccc(N)c(C)c2)ccc1N`, the result in [1], in assay [2], in assay [3], in assay [4], in [5] and in assay [13] was inactive. Besides, the result in [6], in assay [7], in assay [8], in assay [10], in assay [11] and in assay [14] was inactive. Further, the values for the AC50 in assay [9] and in [12] were 0.844 µM (active) and 88.5 µM (active), respectively.
For the molecule `CCCCCCCCCCCCCCOS(=O)(=O)O`, the AC50 in [1] was 27.7 µM (active); in assay [3] it was 16.8 µM (active); in assay [4], 46.9 µM (active); in assay [5], 9.35 µM (active); in assay [7], 31.3 µM (active); in [9] it was 43.8 µM (active). Moreover, the AC50 in assay [10] is 22.3 µM (active); in assay [11], 32.6 µM (active); in assay [12] it was 15.3 µM (active). The result in assay [2], in assay [13], in assay [6] and in [8] was inactive.
Consider `CS(=O)(=O)c1ccc([C@@H](C[C@H]2CCC(=O)C2)C(=O)Nc2cnccn2)cc1Cl`, for which the call in assay [1], in assay [2], in [3], in [4], in assay [5] and in [13] was inactive. For the same molecule, the molecule was classed as inactive in assay [6], in assay [7], in [8], in assay [11] and in assay [12].
With `O=C1NC(=O)C(c2ccccc2)(c2ccccc2)N1`, the call in [1], in [2], in assay [3], in assay [4], in assay [5] and in assay [13] was inactive. The call in assay [6], in assay [7], in assay [8], in assay [11] and in [14] was inactive.
For `CC(C)c1cccc(C(C)C)c1`, the molecule was classed as inactive in assay [1], in [15], in assay [4], in [5], in [13] and in [7]. Moreover, the result in assay [8] and in assay [11] was inactive.
Regarding `CC(C)c1cccc(C(C)C)c1NC(=O)NS(=O)(=O)c1cc(C(C)(C)O)co1`, the molecule was called inactive in assay [1], in [15], in assay [3], in assay [4], in assay [5] and in [13]. The call in assay [7], in [8], in assay [11] and in assay [12] was inactive.
Regarding `CO[C@@H]1COCC[C@@H]1N[C@@H]1CC[C@@](C(=O)N2CCc3ncc(C(F)(F)F)cc3C2)(C(C)C)C1`, the result in assay [1], in [2], in assay [3], in assay [4], in assay [5] and in assay [13] was inactive. The molecule was classed as inactive in assay [6], in assay [7], in assay [8] and in [11].
Regarding `CC(=O)OCC(COC(C)=O)OC(C)=O`, the outcome in assay [1], in [2], in assay [3], in assay [4], in assay [5] and in [13] was inactive. For the same molecule, the result in assay [6] and in assay [8] was inactive.
Consider `OCC(CO)n1cnc(-c2ccc(F)cc2)c1-c1ccnc(Oc2ccccc2)n1`, for which the molecule was classed as inactive in [1], in assay [15], in [2], in [4], in [5] and in assay [13]. For the same molecule, the result in assay [6], in assay [7], in [8] and in [11] was inactive.
Regarding `NC1CCCCC1`, the outcome in assay [1], in [15], in assay [4], in assay [5], in assay [13] and in [7] was inactive. In addition, the call in assay [8] and in assay [11] was inactive.
In the case of `CC(=O)O[C@]1(C(C)=O)CC[C@H]2[C@@H]3C=C(Cl)C4=CC(=O)[C@@H]5C[C@@H]5[C@]4(C)[C@H]3CC[C@@]21C`, the result in [1], in assay [15], in assay [2], in [4], in assay [5] and in assay [13] was inactive. Besides, the result in [6] and in assay [11] was inactive. Further, in assay [12], the AC50 was 15.2 µM (active).

These data come from PubChem BioAssay (EPA / NIEHS).
